# HSF1 inh: HSF1 inhibition; 0.77% of 300,000 active; NIH3T3-HGL HSE-luciferase, MG132-induced, luminescence 8 h; active compounds read low; activity change, negative = inhibition, % at 7.5 µM (by protocol);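 active = more than half of replicate wells show activity change below -50%, luminescence cut by over half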;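 also: luciferase reports HSF-1 transcriptional activity via heat shock element; 0% = median of DMSO wells and -100% = zero luminescence signal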
# FXN GAA850 act: frataxin GAA850 promoter activation | HEK293 lucGAA850 FXN promoter luciferase reporter, 24 h; percent of 10 µM SAHA response | activation, % at 6 µM | 0.56% of 360,000 active | AID 540364;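 active = activation above the average of all compounds screened plus 3 SD, cutoff fixed separately per campaign, cut at about 7.5% in these data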;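 also: 0% = DMSO wells and 100% = 10 µM SAHA wells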
# NR0B1 inh: inhibits human nuclear receptor DAX1. P51843. HEK293 Gal4-DAX1 luciferase reporter, luminescence. inhibition, % at 6.75 µM. 0.99% of 340,000 active. AID 504766;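 active = inhibition above the mean over all tested compounds plus 3 SD, cut at about 4.2% in these data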;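 also: 0% = DAX1-transfected cells with DMSO and 100% = empty-vector control cells with DMSO; inhibition shows as a rise in luminescence from relieved DAX1 repression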
# Target sequence (P51843 207-470 limits assumed): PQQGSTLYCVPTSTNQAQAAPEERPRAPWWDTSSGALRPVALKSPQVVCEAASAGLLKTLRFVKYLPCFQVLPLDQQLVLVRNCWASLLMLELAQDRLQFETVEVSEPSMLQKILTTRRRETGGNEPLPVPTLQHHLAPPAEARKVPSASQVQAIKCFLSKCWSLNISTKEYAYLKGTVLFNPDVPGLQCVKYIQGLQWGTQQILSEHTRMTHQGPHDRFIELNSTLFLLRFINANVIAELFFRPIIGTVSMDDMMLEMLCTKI
# HSF1 activator: increases HSF-1 driven luciferase reporter signal | NIH3T3-HGL HSF-1 luciferase reporter, MG132, 8 h; 100% = twice DMSO control signal | activation, % at 9 µM | 1.7% of 300,000 active;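 active = mean replicate activation of at least 50% with a set share of replicates each reaching 50%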;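 also: 0% = median of the neutral control wells and 100% = twice that signal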
# AHR act: activators of human aryl hydrocarbon receptor; P35869; AHR-responsive luciferase reporter cells, luminescence; 2.5% of 320,000 active; activation, % at 5 µM; in the data active = activation above about 47%;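 also: 0% = vehicle wells and 100% = reference agonist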
# * = called active by the depositor; nt = no result shown. Rows were chosen to be rich in hits. Some 5.4% of all compounds tested hit in one or more screens of this group.
SMILES,HSF1 inh,FXN GAA850 act,NR0B1 inh,HSF1 activator,AHR act
CC(Sc1nnnn1C)C(=O)Nc1ccc(Oc2ccccc2)cc1 (stereo not given),-68.3*,0.1,-0.4,-74.5,-0.9
CC(=O)Nc1ccc(S(=O)(=O)NC2CC2)cc1,-1.1,0.3,0.4,3.2,-1.0
CC1Cc2ccccc2N1C(=O)CO/N=C/c1ccc(OC(F)F)cc1 (stereo not given),-87.7*,0.7,2.5,-90.0,8.9
COc1cc(/C=C/C(=O)O)cc2c1OCCO2,-1.1,1.7,-1.5,-0.7,1.6
Cc1ccc2nc(-c3ccccn3)cc(C(=O)N3CCN(c4ncccn4)CC3)c2c1,nt,0.0,-0.4,nt,-0.1
CN(CC(=O)Nc1ccccc1Br)C(=O)c1cccn1C,-66.9*,-0.5,-0.5,-73.8,0.2
CC(/C=C/c1ccccc1)=N\Nc1nc(-c2ccccc2)cs1,nt,-1.7,-0.4,nt,1.3
Cc1[nH]n(-c2ccccc2)c(=O)c1C(C[N+](=O)[O-])c1ccccc1Cl (stereo not given),106.9,1.6,1.3,145.6*,68.2*
Cc1ccc(-c2csc3nc(C)n(N)c(=O)c23)o1,21.4,3.8,1.4,37.2,55.0*
CC(C)OC(=O)CSc1nnc(-c2ccc(Cl)cc2Cl)o1,48.1,0.7,0.9,75.0*,5.9
O=C(Cn1nc2n(c1=O)-c1ccccc1SC2)N/N=C/c1ccncc1,-0.8,0.9,0.8,-15.1,6.0
Cc1ccc2nc(SCc3nnc(-c4cccs4)o3)[nH]c2c1,11.4,1.3,-0.5,28.5,60.4*
CSc1ccc(CN2CCC(C)(Oc3cccc(F)c3)C2)cc1 (stereo not given),nt,-0.5,nt,nt,nt
COC(=O)c1sc(=S)n(-c2cc(F)ccc2F)c1N,4.1,4.6,4.9*,16.7,-0.8
N#C/C(=C/c1ccccc1[N+](=O)[O-])c1nc(C2CC2)cs1,43.9,3.9,-1.0,101.5*,71.3*
COc1cccc(SCc2noc(C(=O)NCCC(C)C)c2C(=O)NCCC(C)C)c1,-7.1,0.5,-0.4,-13.0,4.5
Cc1ccc(-c2noc(-c3cc4ccccc4oc3=O)n2)cc1,7.2,-2.1,0.5,-4.1,0.9
CC(=O)Nc1ccccc1C(=O)C(=O)Nc1ccccc1,-35.3,2.2,0.2,-45.9,11.9
Cc1sc2c(c1C)C(=O)/C(=C\Nc1ccncc1)S(=O)(=O)N2C,-3.7,-1.3,1.9,0.7,0.0
Cc1ccccc1CC(=O)NC1CCCc2ccccc21 (stereo not given),36.5,0.8,0.5,65.0*,22.3
Fc1ccc(CNCC2CCCO2)cc1 (stereo not given),-2.0,1.9,4.3*,3.6,nt
Cc1nc(N2CCOCC2)nc(N2CCCCC2C)c1[N+](=O)[O-] (stereo not given),0.7,3.0,5.5*,-17.4,8.5
CC1CCN(S(=O)(=O)c2cccc(C(=O)NCc3cccs3)c2)CC1,-10.2,0.0,0.1,0.4,0.5
O=[N+]([O-])c1ccc2nc(-c3ccc(Cl)cc3)[nH]c2c1,31.8,5.3,3.6,79.8*,20.5
Cc1ccnc(N2CCCC(C(=O)Nc3ccc(C)c(C)c3)C2)n1 (stereo not given),25.3,-0.6,-1.8,59.8*,7.3
SMILES,HSF1 inh,FXN GAA850 act,NR0B1 inh,HSF1 activator,AHR act
CN1CCN(c2ccc(CNS(=O)(=O)c3ccc(Cl)cc3)cc2)CC1,-5.9,-0.3,1.4,-0.2,-1.3
COc1cc(C=O)ccc1OCc1ccccc1Br,10.7,2.7,-0.9,19.6,12.0
Cc1ccc(S(=O)(=O)C2(C(=O)NCc3ccc4c(c3)OCO4)CC2)cc1,-3.4,-1.8,0.7,-17.7,30.6
Cc1ccc(N2C(=O)N(CC(=O)N3CCOCC3)C(=O)C2C)cc1 (stereo not given),-0.6,0.6,0.2,6.2,1.0
Cc1ccc(C(=O)c2c3ccc(C(F)(F)F)cc3nn2CCC(N)=O)cc1,0.9,5.2,-0.9,-7.6,65.0*
COc1ccccc1N1CCN(C(=O)c2ccc3c(Cl)c4c(nc3c2)CCCC4)CC1,25.2,-1.6,-0.8,40.3,4.2
C=CCN(C(=O)CNC(=O)c1cccs1)C(C(=O)NC1CCCCC1)c1cccnc1 (stereo not given),-2.6,0.9,-0.7,-11.7,-2.6
COC(=O)c1cn(NC(=O)Cc2cccc(OC)c2)c(=O)c2ccccc12,-9.2,-2.3,4.2*,-2.0,3.0
NC(=O)C1CCCN1S(=O)(=O)c1ccc2ccccc2c1 (stereo not given),10.4,1.8,-0.1,12.8,-0.8
COc1cccc(NC(=O)Nc2cccc(C(=O)O)c2)c1,-31.7,5.0,-4.2,-41.2,-3.0
Cn1cc([N+](=O)[O-])c(C(=O)n2cccn2)n1,-12.4,0.4,2.2,-31.2,-3.6
O=C1NC(c2ccc3c(c2)OCO3)Nc2ccccc21 (stereo not given),10.2,1.1,0.7,48.1,145.3*
COc1ccc(NC(=O)c2ccc3c(c2)n(C)c(=O)n3C)cc1,3.9,2.2,6.4*,25.8,-3.1
CC(C)CN(CC(C)C)c1nnc(N)s1,8.1,-2.8,5.9*,-2.0,8.2
CCC1CCCCN1C(=O)c1cc(COc2ccc3ncccc3c2)on1 (stereo not given),-3.9,-3.2,-3.5,-14.6,-4.5
CCSc1n[nH]c2nc3c(c(=O)n12)C1(CCCC1)Cc1ccccc1-3,-4.9,-1.1,0.6,-19.5,51.0*
O=C(COC(=O)Cn1nnc(-c2ccccc2)n1)Nc1cc(F)ccc1F,nt,0.6,-0.3,nt,-0.3
COC(=O)N(C)C[C@@H]1OCc2cnnn2CCCC(=O)N([C@H](C)CO)C[C@H]1C,nt,-1.4,1.4,nt,nt
COC(=O)C(NNc1ccc(F)cc1)(NC(=O)c1ccccc1)C(F)(F)F (stereo not given),nt,3.1,-0.2,nt,0.8
COc1cc(C2c3c(oc4ccccc4c3=O)C(=O)N2c2nccs2)ccc1O (stereo not given),1.8,2.1,-1.0,3.8,6.0
Cc1cccc(NC(=O)c2c(F)c(F)c(F)c(F)c2F)c1,12.5,0.9,-0.3,4.3,8.5
Cn1c(=O)c2ccccc2n(Cc2cccc(F)c2)c1=O,-1.5,2.0,-0.6,1.1,-0.3
COCCn1nnnc1SCC(=O)Nc1ccc2c(c1)OCO2,6.2,-0.9,-0.5,4.1,68.1*
CCc1ccc(S(=O)(=O)/N=C2\C=C(Nc3ccc(C(=O)O)cc3)C(=O)c3ccccc32)cc1,7.1,1.3,-1.5,-6.9,12.5
CCOC(=O)C1=C(C)NC2=C(C(=O)CCC2)C1c1cccs1 (stereo not given),6.9,-0.8,-0.8,-15.7,0.9
SMILES,HSF1 inh,FXN GAA850 act,NR0B1 inh,HSF1 activator,AHR act
NS(=O)(=O)c1ccc(O)c(NC(=O)c2ccc([N+](=O)[O-])cc2)c1,-4.9,-1.4,0.0,1.5,-0.9
CCN(CC)C(=O)CN1C(=O)/C(=C/c2ccccc2)SC1=S,-57.5*,0.1,2.0,-68.4,0.3
Cc1ccc(-c2c(C(=O)N3CCOCC3)oc(=O)c3ccccc23)cc1,-0.6,-1.7,2.7,-2.7,0.6
CCOC(=O)CNC(c1ccccc1)c1cc(Br)ccc1NC(=O)CCN1CCOCC1 (stereo not given),27.2,3.1,-0.5,62.6*,0.4
COc1ccc(NC(=O)COCC(=O)Nc2ccc(C)cc2)cc1,-1.2,0.8,5.6*,2.7,5.4
O=C(COC(=O)c1cccnc1Cl)c1ccc(OC(F)F)cc1,14.1,-1.9,-0.1,35.5,-2.7
CN(C)S(=O)(=O)Oc1ccsc1C(=O)Nc1ccc(C(F)(F)F)cc1,-3.6,2.4,-2.2,2.9,55.3*
